# In PubChem BioAssay AID1159580 (chemical genetic matrix, 2015):
# About 2,000 (36%) of roughly 5,500 compounds were called active. Inconclusive results (about 18%) are left out. The list shows a part of the results. Values without a mark were called inactive. Rule as the data show it: active = normalized growth mostly below about 0.91 (no sharp cut-off); inconclusive = no clear call, values can overlap the other calls; inactive = mostly above about 0.92.
# Assay: chemical genetic growth profiling, strain panel (AID 1159580);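 also: tested at 20 µM; growth read once vehicle control cultures reached saturation at 30 °C; 1 = growth at the plate median or of vehicle wells; lower values mean less growth of the strain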
# Conditions: growth OD
smiles,measurement,setting,value
CCCCOC(=O)c1ccc(N)cc1,normalized growth,"S. cerevisiae deletion strains, locus YJR075W, strain HOC1, hits give low values",0.888
same,normalized growth,"S. cerevisiae deletion strains, locus YKL009W, strain mrt4, hits give low values",0.946
same,normalized growth,"S. cerevisiae deletion strains, locus YKL068W, hits give low values",0.962
same,normalized growth,"S. cerevisiae deletion strains, locus YKL085W, strain MDH1 (second series), hits give low values",0.961
same,normalized growth,"S. cerevisiae deletion strains, locus YKL085W, strain MDH1, hits give low values",0.961
same,normalized growth,"S. cerevisiae deletion strains, locus YKL160W, strain elf1, hits give low values",0.875 (active)
same,normalized growth,"S. cerevisiae deletion strains, locus YKL190W, strain CNB1, hits give low values",0.975
same,normalized growth,"S. cerevisiae deletion strains, locus YKR001C, strain vps1, hits give low values",0.693 (active)
same,normalized growth,"S. cerevisiae deletion strains, locus YKR026C, strain gcn3, hits give low values",0.91 (active)
same,normalized growth,"S. cerevisiae deletion strains, locus YKR091W, strain srl3, hits give low values",0.907 (active)
same,normalized growth,"S. cerevisiae deletion strains, locus YLL001W, strain dnm1, hits give low values",0.825 (active)
same,normalized growth,"S. cerevisiae deletion strains, locus YLL026W, hits give low values",0.888 (active)
same,normalized growth,"S. cerevisiae deletion strains, locus YLL041C, strain sdh2, hits give low values",0.899 (active)
same,normalized growth,"S. cerevisiae deletion strains, locus YLR027C, strain aat2, hits give low values",0.878 (active)
same,normalized growth,"S. cerevisiae deletion strains, locus YLR039C, strain RIC1, hits give low values",0.783
same,normalized growth,"S. cerevisiae deletion strains, locus YLR058C, strain SHM2, hits give low values",0.979
same,normalized growth,"S. cerevisiae deletion strains, locus YLR102C, strain apc9, hits give low values",0.955
same,normalized growth,"S. cerevisiae deletion strains, locus YLR113W, strain HOG1, hits give low values",0.954
same,normalized growth,"S. cerevisiae deletion strains, locus YLR221C, strain rsa3, hits give low values",0.841 (active)
same,normalized growth,"S. cerevisiae deletion strains, locus YLR258W, strain gsy2, hits give low values",0.873 (active)
same,normalized growth,"S. cerevisiae deletion strains, locus YLR262C, strain YPT6 (second series), hits give low values",0.433 (active)
same,normalized growth,"S. cerevisiae deletion strains, locus YLR262C, strain YPT6, hits give low values",0.775
same,normalized growth,"S. cerevisiae deletion strains, locus YLR268W, strain sec22, hits give low values",0.86 (active)
same,normalized growth,"S. cerevisiae deletion strains, locus YLR320W, strain mms22, hits give low values",0.635 (active)
same,normalized growth,"S. cerevisiae deletion strains, locus YLR330W, strain CHS5, hits give low values",0.947
same,normalized growth,"S. cerevisiae deletion strains, locus YLR342W, strain FKS1 (second series), hits give low values",0.661 (active)
same,normalized growth,"S. cerevisiae deletion strains, locus YLR342W, strain FKS1, hits give low values",0.605 (active)
same,normalized growth,"S. cerevisiae deletion strains, locus YLR357W, strain rsc2, hits give low values",0.942
same,normalized growth,"S. cerevisiae deletion strains, locus YLR370C, strain arc18, hits give low values",0.844 (active)
same,normalized growth,"S. cerevisiae deletion strains, locus YLR371W, strain rom2, hits give low values",0.886 (active)
same,normalized growth,"S. cerevisiae deletion strains, locus YLR384C, strain iki3, hits give low values",0.946
same,normalized growth,"S. cerevisiae deletion strains, locus YLR418C, strain cdc73, hits give low values",0.765 (active)
same,normalized growth,"S. cerevisiae deletion strains, locus YML016C, strain PPZ1, hits give low values",0.981
same,normalized growth,"S. cerevisiae deletion strains, locus YML032C, strain rad52, hits give low values",0.905 (active)
same,normalized growth,"S. cerevisiae deletion strains, locus YML120C, strain ndi1, hits give low values",0.897 (active)
same,normalized growth,"S. cerevisiae deletion strains, locus YML124C, strain tub3, hits give low values",0.939
same,normalized growth,"S. cerevisiae deletion strains, locus YMR058W, strain fet3, hits give low values",0.881 (active)
same,normalized growth,"S. cerevisiae deletion strains, locus YMR078C, strain ctf18, hits give low values",0.933
same,normalized growth,"S. cerevisiae deletion strains, locus YMR125W, strain sto1, hits give low values",0.871 (active)
same,normalized growth,"S. cerevisiae deletion strains, locus YMR129W, hits give low values",0.922 (active)
same,normalized growth,"S. cerevisiae deletion strains, locus YMR205C, strain PFK2, hits give low values",0.793 (active)
same,normalized growth,"S. cerevisiae deletion strains, locus YMR223W, strain ubp8, hits give low values",0.902 (active)
same,normalized growth,"S. cerevisiae deletion strains, locus YMR231W, strain pep5, hits give low values",0.931
same,normalized growth,"S. cerevisiae deletion strains, locus YMR263W, strain SAP30, hits give low values",0.93
same,normalized growth,"S. cerevisiae deletion strains, locus YMR307W, strain GAS1, hits give low values",0.319 (active)
same,normalized growth,"S. cerevisiae deletion strains, locus YNL067W, strain RPL9B, hits give low values",0.907
same,normalized growth,"S. cerevisiae deletion strains, locus YNL071W, strain lat1, hits give low values",0.653 (active)
same,normalized growth,"S. cerevisiae deletion strains, locus YNL128W, strain TEP1, hits give low values",0.989
same,normalized growth,"S. cerevisiae deletion strains, locus YNL153C, strain GIM3, hits give low values",0.939
same,normalized growth,"S. cerevisiae deletion strains, locus YNL183C, strain NPR1, hits give low values",0.934
same,normalized growth,"S. cerevisiae deletion strains, locus YNL209W, strain ssb2, hits give low values",0.927 (active)
same,normalized growth,"S. cerevisiae deletion strains, locus YNL233W, strain BNI4, hits give low values",0.86 (active)
same,normalized growth,"S. cerevisiae deletion strains, locus YNL248C, strain rpa49, hits give low values",0.904
same,normalized growth,"S. cerevisiae deletion strains, locus YNL250W, strain rad50, hits give low values",0.934
same,normalized growth,"S. cerevisiae deletion strains, locus YNL271C, strain bni1, hits give low values",0.938
same,normalized growth,"S. cerevisiae deletion strains, locus YNL298W, strain CLA4, hits give low values",0.939
same,normalized growth,"S. cerevisiae deletion strains, locus YNL307C, strain MCK1, hits give low values",0.868 (active)
same,normalized growth,"S. cerevisiae deletion strains, locus YNL322C, strain KRE1 (second series), hits give low values",0.91
same,normalized growth,"S. cerevisiae deletion strains, locus YNL322C, strain KRE1, hits give low values",0.987
same,normalized growth,"S. cerevisiae deletion strains, locus YNR049C, strain mso1, hits give low values",0.905 (active)
same,normalized growth,"S. cerevisiae deletion strains, locus YNR052C, strain pop2, hits give low values",0.949
same,normalized growth,"S. cerevisiae deletion strains, locus YOL006C, strain TOP1, hits give low values",0.64
same,normalized growth,"S. cerevisiae deletion strains, locus YOL012C, strain htz1",0.742
same,normalized growth,"S. cerevisiae deletion strains, locus YOL147C, strain pex11, hits give low values",0.937
same,normalized growth,"S. cerevisiae deletion strains, locus YOR001W, strain rrp6, hits give low values",0.853 (active)
same,normalized growth,"S. cerevisiae deletion strains, locus YOR061W, strain CKA2, hits give low values",0.986
same,normalized growth,"S. cerevisiae deletion strains, locus YOR069W, strain VPS5, hits give low values",0.987
same,normalized growth,"S. cerevisiae deletion strains, locus YOR070C, strain gyp1, hits give low values",0.9 (active)
same,normalized growth,"S. cerevisiae deletion strains, locus YOR080W, strain dia2, hits give low values",0.95
same,normalized growth,"S. cerevisiae deletion strains, locus YOR083W, strain WHI5, hits give low values",0.862 (active)
same,normalized growth,"S. cerevisiae deletion strains, locus YOR106W, strain vam3, hits give low values",0.771 (active)
same,normalized growth,"S. cerevisiae deletion strains, locus YOR136W, strain idh2, hits give low values",0.956
same,normalized growth,"S. cerevisiae deletion strains, locus YOR144C, strain elg1, hits give low values",0.961
same,normalized growth,"S. cerevisiae deletion strains, locus YOR184W, strain ser1, hits give low values",0.817 (active)
same,normalized growth,"S. cerevisiae deletion strains, locus YOR231W, strain MKK1, hits give low values",0.987
same,normalized growth,"S. cerevisiae deletion strains, locus YOR265W, strain rbl2, hits give low values",0.902 (active)
same,normalized growth,"S. cerevisiae deletion strains, locus YOR270C, strain vph1, hits give low values",0.489 (active)
same,normalized growth,"S. cerevisiae deletion strains, locus YOR290C, strain snf2, hits give low values",0.867
same,normalized growth,"S. cerevisiae deletion strains, locus YOR316C, strain cot1, hits give low values",0.955
same,normalized growth,"S. cerevisiae deletion strains, locus YPL051W, strain arl3, hits give low values",0.725 (active)
same,normalized growth,"S. cerevisiae deletion strains, locus YPL055C, strain LGE1, hits give low values",0.889
same,normalized growth,"S. cerevisiae deletion strains, locus YPL078C, strain atp4, hits give low values",0.795 (active)
same,normalized growth,"S. cerevisiae deletion strains, locus YPL106C, strain sse1, hits give low values",0.792 (active)
same,normalized growth,"S. cerevisiae deletion strains, locus YPL240C, strain hsp82, hits give low values",0.914 (active)
same,normalized growth,"S. cerevisiae deletion strains, locus YPL241C, strain CIN2, hits give low values",0.98
same,normalized growth,"S. cerevisiae deletion strains, locus YPL256C, strain CLN2, hits give low values",0.967
same,normalized growth,"S. cerevisiae deletion strains, locus YPR119W, strain clb2, hits give low values",0.949
same,normalized growth,"S. cerevisiae deletion strains, locus YPR141C, strain kar3, hits give low values",0.933
same,normalized growth,"S. cerevisiae deletion strains, locus YPR163C, strain tif3, hits give low values",0.946
same,normalized growth,"S. cerevisiae deletion strains, locus YPR167C, strain met16, hits give low values",0.96
same,normalized growth,"S. cerevisiae deletion strains, strain wtn01, hits give low values",0.871 (active)
same,normalized growth,"S. cerevisiae strains, strain wild type, hits give low values",0.949
